The panel holds about 79,000 compounds, 15% with a hit somewhere; the sample as a whole holds those more often. Values without a mark were called inactive. The source made the active and inactive calls. Cut-off read from the data, not from the text of the source: active = growth inhibition above about 70%; inactive = the rest.
Tests used:
[1] = NCI Yeast Anticancer Drug Screen. Data for the rad52 strain (AID 147);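 note: 0% = growth of vehicle-treated control cultures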; conditions: S. cerevisiae rad52 mutant growth inhibition, active compounds read high
How it was run: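 Yeast strain carrying a DNA damage repair alteration was exposed to test compounds. Growth inhibition was measured relative to vehicle-treated controls.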

[2] = NCI Yeast Anticancer Drug Screen. Data for the wt1 strain (AID 149);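 note: 0% = growth of vehicle-treated wt1 cultures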; conditions: S. cerevisiae wt1 strain (SPY 50644) growth inhibition, active compounds read high
How it was run: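 Measured: growth of wt1 yeast under compound versus vehicle treatment, reported as inhibition.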

[3] = NCI Yeast Anticancer Drug Screen. Data for the rad50EPP+ strain (AID 151);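 note: 0% = growth of vehicle-treated control cultures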; conditions: S. cerevisiae rad50 mutant strain, active compounds read high
How it was run: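 Yeast strain carrying rad50 alteration (rad50EPP+) exposed to compounds; growth inhibition measured relative to vehicle-treated controls.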

[4] = NCI Yeast Anticancer Drug Screen. Data for the mgt1 strain (AID 153); conditions: S. cerevisiae mgt1 mutant growth inhibition, active compounds read high
How it was run: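 Yeast mgt1 strain (DNA repair/cell-cycle alteration panel) exposed to compounds; growth inhibition measured relative to vehicle-treated controls.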

[5] = NCI Yeast Anticancer Drug Screen. Data for the rad50 strain (AID 155);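 note: 0% = growth of vehicle-only cultures of the same strain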; conditions: S. cerevisiae rad50 strain growth inhibition, active compounds read high
How it was run: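 Growth of the mutant yeast was measured after compound exposure and referenced to vehicle-treated cultures.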

[6] = NCI Yeast Anticancer Drug Screen. Data for the mec2-1 strain (AID 157); conditions: S. cerevisiae mec2-1 strain, active compounds read high
How it was run: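 mec2-1 yeast strain, carrying an alteration in DNA damage repair or cell cycle control, was exposed to compounds; growth inhibition was measured relative to vehicle-treated controls.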

[7] = NCI Yeast Anticancer Drug Screen. Data for the rad14 strain (AID 159);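 note: 0% = growth of vehicle-treated control cultures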; conditions: S. cerevisiae rad14 strain growth inhibition, active compounds read high
How it was run: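 Here, inhibition of yeast growth was measured after compound exposure, using a strain with a genetic defect in DNA damage repair and vehicle-treated cultures as the reference.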

[8] = NCI Yeast Anticancer Drug Screen. Data for the CLN2oe strain (AID 163);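 note: 0% = growth of vehicle-only control cultures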; conditions: S. cerevisiae CLN2oe strain, active compounds read high
How it was run: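 Yeast cells carrying a defined cell-cycle control alteration were exposed to test compounds. Growth inhibition was scored against vehicle-treated control cultures.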

[9] = NCI Yeast Anticancer Drug Screen. Data for the cln2 rad14 strain (AID 165);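 note: 0% = growth equal to vehicle treated cultures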; conditions: S. cerevisiae cln2 rad14 strain, active compounds read high
How it was run: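 Yeast carrying cln2 and rad14 alterations (cell cycle control and DNA damage repair) were exposed to compounds. Growth inhibition was measured against vehicle-treated controls.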

[10] = NCI Yeast Anticancer Drug Screen. Data for the bub3 strain (AID 167); conditions: S. cerevisiae bub3 mutant strain, active compounds read high
How it was run: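 Whole-cell yeast assay. The mutant strain was incubated with compounds, and growth inhibition was determined by comparison with vehicle-treated cells.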

[11] = NCI Yeast Anticancer Drug Screen. Data for the wt2 strain (AID 169);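 note: 0% = growth of vehicle-treated yeast cultures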; conditions: S. cerevisiae wt2 strain growth inhibition, active compounds read high
How it was run: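 Yeast cells were exposed to test compounds, and growth inhibition was measured relative to vehicle-treated controls.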

[12] = NCI Yeast Anticancer Drug Screen. Data for the mlh1 strain (AID 171);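 note: 0% = growth of vehicle-treated control cultures of the same strain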; conditions: S. cerevisiae mlh1 strain growth inhibition, active compounds read high
How it was run: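 Yeast carrying a defined genetic alteration in DNA damage repair or cell cycle control were exposed to test compounds. Growth inhibition was measured relative to vehicle-treated controls.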

[13] = NCI Yeast Anticancer Drug Screen. Data for the sgs1 strain (AID 173);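 note: 0% = growth of vehicle-only control cultures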; conditions: S. cerevisiae sgs1 mutant, active compounds read high
How it was run: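 Yeast mutant strains carrying defined defects in DNA damage repair or cell cycle control were exposed to test compounds. Growth inhibition was scored against vehicle-treated controls.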

[14] = NCI Yeast Anticancer Drug Screen. Data for the mlh1 rad18 strain (AID 175); conditions: S. cerevisiae mlh1 rad18 strain growth inhibition, active compounds read high
How it was run: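 Growth inhibition of the yeast strain was measured after compound exposure and expressed relative to vehicle-treated controls. The strain carries defined defects in DNA damage repair.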

[15] = NCI Yeast Anticancer Drug Screen. Data for the rad18 strain (AID 177); conditions: S. cerevisiae rad18 mutant growth inhibition, active compounds read high
How it was run: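 Yeast carrying a defined DNA damage repair alteration were exposed to compounds. Growth inhibition was expressed relative to vehicle-treated controls.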

[16] = at 5.0 µM (retest, dose inferred, filed as 0.5)
[17] = at 50.0 µM (retest, dose inferred, filed as 5.0)

O=C([O][Sn]([O]C(=O)c1ccccc1)([c]1ccccc1)[c]1ccccc1)c1ccccc1
growth inhibition ([1]; at 1.2 µM): 23%
growth inhibition ([1]; at 3.7 µM): 21%
growth inhibition ([1]; at 11.0 µM): 22%
growth inhibition ([1]; at 33.0 µM): 46%
growth inhibition ([1]; at 100.0 µM): 81% (active)
growth inhibition ([2]; at 1.2 µM): 0%
growth inhibition ([2]; at 3.7 µM): 4%
growth inhibition ([2]; at 11.0 µM): -4%
growth inhibition ([2]; at 33.0 µM): 9%
growth inhibition ([2]; at 100.0 µM): 78% (active)
growth inhibition ([3]; at 1.2 µM): 30%
growth inhibition ([3]; at 3.7 µM): 18%
growth inhibition ([3]; at 11.0 µM): 24%
growth inhibition ([3]; at 33.0 µM): 21%
growth inhibition ([3]; at 100.0 µM): 18%
growth inhibition ([4]; at 1.2 µM): 1%
growth inhibition ([4]; at 3.7 µM): 14%
growth inhibition ([4]; at 11.0 µM): 20%
growth inhibition ([4]; at 33.0 µM): 43%
growth inhibition ([4]; at 100.0 µM): 86% (active)
growth inhibition ([5]; at 1.2 µM): 20%
growth inhibition ([5]; at 3.7 µM): 30%
growth inhibition [5, 16]: 4%
growth inhibition ([5]; at 11.0 µM): 27%
growth inhibition ([5]; at 33.0 µM): 40%
growth inhibition [5, 17]: 26%
growth inhibition ([5]; at 50.0 µM): 68.5%
growth inhibition ([5]; at 100.0 µM): 88% (active)
growth inhibition ([6]; at 1.2 µM): 21%
growth inhibition ([6]; at 3.7 µM): 16%
growth inhibition [6, 16]: 12%
growth inhibition ([6]; at 11.0 µM): 16%
growth inhibition ([6]; at 33.0 µM): 37%
growth inhibition [6, 17]: 52%
growth inhibition ([6]; at 50.0 µM): 76.8% (active)
growth inhibition ([6]; at 100.0 µM): 87% (active)
growth inhibition ([7]; at 1.2 µM): 32%
growth inhibition ([7]; at 3.7 µM): 23%
growth inhibition ([7]; at 11.0 µM): 30%
growth inhibition ([7]; at 33.0 µM): 35%
growth inhibition ([7]; at 100.0 µM): 82% (active)
growth inhibition ([8]; at 1.2 µM): 15%
growth inhibition ([8]; at 3.7 µM): 16%
growth inhibition ([8]; at 11.0 µM): 10%
growth inhibition ([8]; at 33.0 µM): 23%
growth inhibition ([8]; at 100.0 µM): 57%
growth inhibition [9, 16]: -1%
growth inhibition [9, 17]: 77% (active)
growth inhibition ([9]; at 50.0 µM): 60%
growth inhibition ([10]; at 1.2 µM): 8%
growth inhibition ([10]; at 3.7 µM): 2%
growth inhibition [10, 16]: -14%
growth inhibition ([10]; at 11.0 µM): 10%
growth inhibition ([10]; at 33.0 µM): 30%
growth inhibition [10, 17]: 87% (active)
growth inhibition ([10]; at 50.0 µM): 58.5%
growth inhibition ([10]; at 100.0 µM): 83% (active)
growth inhibition ([11]; at 1.2 µM): 8%
growth inhibition ([11]; at 3.7 µM): 1%
growth inhibition ([11]; at 11.0 µM): 20%
growth inhibition ([11]; at 33.0 µM): 81% (active)
growth inhibition ([11]; at 100.0 µM): 97% (active)
growth inhibition ([12]; at 1.2 µM): 1%
growth inhibition ([12]; at 3.7 µM): 14%
growth inhibition ([12]; at 11.0 µM): 20%
growth inhibition ([12]; at 33.0 µM): 43%
growth inhibition ([12]; at 100.0 µM): 86% (active)
growth inhibition ([13]; at 1.2 µM): 28%
growth inhibition ([13]; at 3.7 µM): 26%
growth inhibition ([13]; at 11.0 µM): 30%
growth inhibition ([13]; at 33.0 µM): 45%
growth inhibition ([13]; at 100.0 µM): 84% (active)
growth inhibition [14, 16]: 11%
growth inhibition [14, 17]: 76% (active)
growth inhibition ([14]; at 50.0 µM): 50.1%
growth inhibition ([15]; at 1.2 µM): 0%
growth inhibition ([15]; at 3.7 µM): -4%
growth inhibition ([15]; at 11.0 µM): -2%
growth inhibition ([15]; at 33.0 µM): 43%
growth inhibition ([15]; at 100.0 µM): 88% (active)

Source: PubChem BioAssay (NCI)
